From PubChem BioAssay (NCI)
The panel holds about 79,000 compounds, 15% with a hit somewhere; the sample as a whole holds those more often. The source made the active and inactive calls. No stated cut-off is given here; in the data, active means growth inhibition above about 70%; inactive means the rest.

How the values were obtained:
[1] = NCI Yeast Anticancer Drug Screen. Data for the rad50 strain (AID 155);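 further: 0% = growth of vehicle-only cultures of the same strain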; settings: S. cerevisiae rad50 strain growth inhibition, stronger effect = higher value
Method in brief: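 Readout: growth inhibition relative to vehicle-treated cultures. Compound exposure was carried out in a genetically defined yeast strain deficient in DNA damage repair.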

[2] = NCI Yeast Anticancer Drug Screen. Data for the mec2-1 strain (AID 157); settings: S. cerevisiae mec2-1 strain, stronger effect = higher value
Method in brief: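 Each compound was tested on mec2-1 yeast, a strain altered in DNA damage repair or cell cycle control. Growth inhibition is reported relative to vehicle.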

[3] = NCI Yeast Anticancer Drug Screen. Data for the sgs1 mgt1 strain (AID 161);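 further: 0% = growth of cultures given vehicle only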; settings: S. cerevisiae sgs1 mgt1 strain, stronger effect = higher value
Method in brief: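 Test agents were incubated with a DNA-repair-mutant yeast strain. Growth was then read and compared against vehicle-treated controls.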

[4] = NCI Yeast Anticancer Drug Screen. Data for the cln2 rad14 strain (AID 165);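 further: 0% = growth equal to vehicle treated cultures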; settings: S. cerevisiae cln2 rad14 strain, stronger effect = higher value
Method in brief: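 Test compounds were added to cln2 rad14 yeast cultures; inhibition of growth was then determined by comparison with vehicle treatment.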

[5] = NCI Yeast Anticancer Drug Screen. Data for the bub3 strain (AID 167); settings: S. cerevisiae bub3 mutant strain, stronger effect = higher value
Method in brief: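 Readout: yeast growth inhibition, expressed relative to vehicle-only wells. The test organism is a mutant strain from a panel with lesions in DNA repair or checkpoint genes.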

[6] = NCI Yeast Anticancer Drug Screen. Data for the mlh1 rad18 strain (AID 175); settings: S. cerevisiae mlh1 rad18 strain growth inhibition, stronger effect = higher value
Method in brief: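 Inhibition values reflect reduced growth of mutant yeast versus vehicle-treated controls following compound exposure; the mutations affect DNA damage repair.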

[7] = at 5.0 µM (retest, dose inferred, filed as 0.5)
[8] = at 50.0 µM (retest, dose inferred, filed as 5.0)

Measured: growth inhibition

O=C1C(=C2C(=O)c3ccccc3[N+]2=O)N([O-])c2ccccc21
active: [3]; at 50.0 µM 84.3% | [6]; at 50.0 µM 85.5%
inactive: [1]; [7] -2% | [1]; [8] 36% | [1]; at 50.0 µM 69% | [2]; [7] -6% | [2]; [8] 59% | [2]; at 50.0 µM 56% | [3]; [7] -3% | [3]; [8] 52% | [4]; [7] -10% | [4]; [8] 15% | [4]; at 50.0 µM 68% | [5]; [7] -6% | [5]; [8] 31% | [5]; at 50.0 µM 57.8% | [6]; [7] -5% | [6]; [8] 56%

CN(C)C1=NC2=S(SC(Nc3ccccc3)=N2)S1 (centres undefined)
inactive: [1]; [7] -4% | [1]; [8] 15% | [1]; at 50.0 µM 10.8% | [2]; [7] -7% | [2]; [8] 33% | [2]; at 50.0 µM -1% | [3]; [7] 10% | [3]; [8] 28% | [3]; at 50.0 µM -19.1% | [4]; [7] 10% | [4]; [8] 24% | [4]; at 50.0 µM -0.75% | [5]; [7] 3% | [5]; [8] 20% | [5]; at 50.0 µM 44% | [6]; [7] 24% | [6]; [8] 43% | [6]; at 50.0 µM -7.4%

COc1cccc(C2c3cc4c(cc3OC(N3CCOCC3)C2C)OCO4)c1 (centres undefined)
inactive: [1]; [7] 25% | [1]; [8] 16% | [1]; at 50.0 µM -11.8% | [2]; [7] 14% | [2]; [8] 6% | [2]; at 50.0 µM -9.25% | [3]; [7] 9% | [3]; [8] 7% | [3]; at 50.0 µM 3.2% | [4]; [7] 11% | [4]; [8] 6% | [4]; at 50.0 µM 8.45% | [5]; [7] 26% | [5]; [8] 13% | [5]; at 50.0 µM 0.2% | [6]; [7] 20% | [6]; [8] 13% | [6]; at 50.0 µM -3.05%

O=C(/C=C/c1ccccc1)CCN1CCN(CCC(=O)/C=C/c2ccccc2)CC1
inactive: [1]; [7] 36% | [2]; [7] 56% | [3]; [7] 40% | [3]; [8] 57% | [5]; [7] 36%
active: [1]; [8] 100% | [1]; at 50.0 µM 99.2% | [2]; [8] 100% | [2]; at 50.0 µM 99.5% | [3]; at 50.0 µM 99.4% | [4]; [7] 88% | [4]; [8] 100% | [4]; at 50.0 µM 99.4% | [5]; [8] 99% | [5]; at 50.0 µM 99.4% | [6]; [7] 78% | [6]; [8] 100% | [6]; at 50.0 µM 99.5%

COC(=O)C1=C(NC(=O)Nc2ccc(Cl)cc2)OC(C)(C)C1c1ccc(Cl)cc1 (centres undefined)
active: [1]; [7] 87% | [1]; [8] 88% | [1]; at 50.0 µM 96.5% | [2]; [7] 94% | [2]; [8] 94% | [2]; at 50.0 µM 98% | [3]; [7] 85% | [3]; [8] 92% | [3]; at 50.0 µM 97.1% | [4]; [7] 80% | [4]; [8] 87% | [4]; at 50.0 µM 94.8% | [5]; [7] 89% | [5]; [8] 89% | [5]; at 50.0 µM 95.4% | [6]; [7] 85% | [6]; [8] 89% | [6]; at 50.0 µM 96.8%

Cc1cc(Cl)cc2c1NC(=O)C2(O)C/C(=N/NC(=O)CC#N)c1cccc([N+](=O)[O-])c1 (centres undefined)
active: [6]; at 50.0 µM 76.8%
inactive: [1]; [7] 4% | [1]; [8] 20% | [1]; at 50.0 µM 59.1% | [2]; [7] -13% | [2]; [8] 35% | [2]; at 50.0 µM 38.1% | [3]; [7] -1% | [3]; [8] -4% | [3]; at 50.0 µM 62.2% | [4]; [7] -3% | [4]; [8] 1% | [4]; at 50.0 µM 9.4% | [5]; [7] 1% | [5]; [8] 13% | [5]; at 50.0 µM 15.4% | [6]; [7] 1% | [6]; [8] -23%

O=C(/C=C(/Nc1ccccc1)C(=O)c1ccccc1)c1ccccc1
active: [1]; [8] 77% | [2]; [8] 96% | [3]; [8] 90% | [5]; at 50.0 µM 74% | [6]; [8] 91%
inactive: [1]; [7] 3% | [1]; at 50.0 µM 30.6% | [2]; [7] 9% | [2]; at 50.0 µM 37.2% | [3]; [7] 8% | [3]; at 50.0 µM 68.8% | [4]; [7] 0% | [4]; [8] 39% | [4]; at 50.0 µM -5.1% | [5]; [7] 13% | [5]; [8] 33% | [6]; [7] 6% | [6]; at 50.0 µM 37.7%

O=C1C=CC(=O)c2c(O)c(N3CCN(CCOCCO)CC3)c(Br)c(O)c21
inactive: [1]; [7] 15% | [2]; [7] 13% | [3]; [7] 18% | [4]; [7] 17% | [5]; [7] 25% | [6]; [7] 16%
active: [1]; [8] 96% | [1]; at 50.0 µM 88.3% | [2]; [8] 98% | [2]; at 50.0 µM 88.6% | [3]; [8] 97% | [3]; at 50.0 µM 89.7% | [4]; [8] 96% | [4]; at 50.0 µM 86.4% | [5]; [8] 96% | [5]; at 50.0 µM 85.9% | [6]; [8] 98% | [6]; at 50.0 µM 86.5%

N#CC1=C(N)OC(/C=C/c2ccccc2)=C(C#N)C1c1ccccc1 (centres undefined)
inactive: [1]; [7] 33% | [2]; [7] 25% | [3]; [7] 30% | [4]; [7] 33% | [5]; [7] 23% | [6]; [7] 19%
active: [1]; [8] 81% | [1]; at 50.0 µM 90.2% | [2]; [8] 81% | [2]; at 50.0 µM 76.3% | [3]; [8] 91% | [3]; at 50.0 µM 93.6% | [4]; [8] 86% | [4]; at 50.0 µM 101% | [5]; [8] 81% | [5]; at 50.0 µM 75% | [6]; [8] 86% | [6]; at 50.0 µM 88.3%

COc1ccc(/C(C#N)=C/c2ccncc2)cc1
inactive: [1]; [7] 1% | [1]; [8] 28% | [2]; [7] -49% | [2]; [8] 14% | [2]; at 50.0 µM 39.2% | [3]; [7] -2% | [3]; [8] 28% | [3]; at 50.0 µM 68% | [4]; [7] 4% | [4]; [8] 23% | [4]; at 50.0 µM 46.4% | [5]; [7] 7% | [5]; [8] 67% | [6]; [7] -3% | [6]; [8] 28% | [6]; at 50.0 µM 51.3%
active: [1]; at 50.0 µM 73.2% | [5]; at 50.0 µM 77.4%

CC1(C)CCC[C@@]2(C)C1CC[C@@]1(CO1)[C@@H]2/C=C\C(C=O)CC=O (some centres undefined)
inactive: [1]; [7] 60% | [2]; [7] 36% | [3]; [7] 59% | [6]; at 50.0 µM -27.4%
active: [1]; [8] 99% | [1]; at 50.0 µM 92.9% | [2]; [8] 100% | [2]; at 50.0 µM 94.2% | [3]; [8] 100% | [3]; at 50.0 µM 94.5% | [4]; [7] 70% | [4]; [8] 100% | [4]; at 50.0 µM 92.7% | [5]; [7] 79% | [5]; [8] 100% | [5]; at 50.0 µM 93.3% | [6]; [7] 87% | [6]; [8] 99%

CC1CCCN(CC(O)CN2CCCc3ccccc32)C1 (centres undefined)
active: [1]; at 50.0 µM 97.9% | [2]; at 50.0 µM 94.5% | [3]; at 50.0 µM 97.6% | [4]; at 50.0 µM 94.4% | [5]; at 50.0 µM 96% | [6]; at 50.0 µM 97.5%
inactive: [1]; [7] 0% | [1]; [8] 32% | [2]; [7] 8% | [2]; [8] 17% | [3]; [7] 2% | [3]; [8] 25% | [4]; [7] 26% | [4]; [8] 33% | [5]; [7] -7% | [5]; [8] 29% | [6]; [7] 6% | [6]; [8] 40%

Nc1ccc(Oc2ccc(-c3ccccc3)cc2)c(Cl)c1
active: [1]; [8] 97% | [1]; at 50.0 µM 97.8% | [2]; [8] 98% | [2]; at 50.0 µM 98.3% | [3]; [7] 72% | [3]; [8] 98% | [3]; at 50.0 µM 98% | [4]; [8] 97% | [4]; at 50.0 µM 96.3% | [5]; [7] 78% | [5]; [8] 97% | [5]; at 50.0 µM 98% | [6]; [7] 89% | [6]; [8] 97% | [6]; at 50.0 µM 97.7%
inactive: [1]; [7] 61% | [2]; [7] 61% | [4]; [7] 35%
